According to the supplement of paper PMC11732987, “Enantioselective OTUD7B fragment discovery through chemoproteomics screening and high-throughput optimisation” (Communications Chemistry, 2025):

Legend:
Test in all cases: log2 ratio of Biotin-Ahx-Ub-VS probe labelling (fragment/DMSO); higher = less target engagement (more negative = stronger competition), active = hit call of the paper (q ≤ 0.05, log2 ratio ≤ -1)
Conditions in all cases: compound concentration: 200 uM; treatment time: 3 h
OTUD6B = target: T1, OTUD6B (UniProt Q8N6M0)
T1 sequence (whole entry): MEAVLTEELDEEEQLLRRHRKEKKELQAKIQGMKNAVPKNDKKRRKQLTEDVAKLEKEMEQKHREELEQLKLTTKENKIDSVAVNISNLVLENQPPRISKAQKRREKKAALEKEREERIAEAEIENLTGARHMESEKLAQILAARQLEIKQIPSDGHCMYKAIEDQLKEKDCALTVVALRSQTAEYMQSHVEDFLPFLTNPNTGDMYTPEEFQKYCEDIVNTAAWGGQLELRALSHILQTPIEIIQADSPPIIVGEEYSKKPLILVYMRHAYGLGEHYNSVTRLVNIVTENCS
Outline: (§1)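 Using Biotin-Ahx-Ub-VS at 0.5 µM final for 1 h, DUBs were labelled in HEK293T lysate (495 µg per sample) that had first been treated in triplicate with fragment at 200 µM or vehicle for 3 h. NeutrAvidin enrichment, LysC and trypsin digestion and diaPASEF LC-MS/MS followed. Spectronaut label-free quantities were global-median-normalised. Values are average log2 fragment/vehicle ratios by unpaired t-test, using proteins with ≥2 unique peptides.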

OTUD7B = target: T2, OTUD7B (UniProt Q6GQQ9)
T2 sequence (whole entry): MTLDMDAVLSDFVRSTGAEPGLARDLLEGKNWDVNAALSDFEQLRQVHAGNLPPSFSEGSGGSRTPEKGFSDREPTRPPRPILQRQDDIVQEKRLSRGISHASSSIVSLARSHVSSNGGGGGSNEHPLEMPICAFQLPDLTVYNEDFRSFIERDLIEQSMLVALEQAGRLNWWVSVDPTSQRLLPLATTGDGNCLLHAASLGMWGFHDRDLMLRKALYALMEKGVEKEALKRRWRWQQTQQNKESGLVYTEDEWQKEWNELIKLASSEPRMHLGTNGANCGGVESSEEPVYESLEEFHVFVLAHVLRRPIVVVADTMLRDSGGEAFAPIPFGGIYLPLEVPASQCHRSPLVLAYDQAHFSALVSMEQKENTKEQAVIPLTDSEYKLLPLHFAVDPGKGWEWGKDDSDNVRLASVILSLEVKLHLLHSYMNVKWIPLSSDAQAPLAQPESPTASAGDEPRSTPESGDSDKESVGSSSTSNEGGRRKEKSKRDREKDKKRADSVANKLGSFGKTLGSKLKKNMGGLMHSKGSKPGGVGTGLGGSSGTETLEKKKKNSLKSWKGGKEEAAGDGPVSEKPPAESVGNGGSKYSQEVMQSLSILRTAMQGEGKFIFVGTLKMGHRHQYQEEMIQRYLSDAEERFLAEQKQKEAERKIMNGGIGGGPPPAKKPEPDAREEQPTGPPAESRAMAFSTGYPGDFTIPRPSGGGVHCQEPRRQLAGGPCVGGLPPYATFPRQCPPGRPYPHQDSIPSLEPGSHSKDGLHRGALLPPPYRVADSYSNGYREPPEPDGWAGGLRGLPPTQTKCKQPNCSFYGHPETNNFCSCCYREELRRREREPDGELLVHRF
Outline: as §1

PRPF8 = PRPF8 (UniProt Q6P2Q9)
Outline: as §1

PSMD7 = target: T3, PSMD7 (UniProt P51665)
T3 sequence (whole entry): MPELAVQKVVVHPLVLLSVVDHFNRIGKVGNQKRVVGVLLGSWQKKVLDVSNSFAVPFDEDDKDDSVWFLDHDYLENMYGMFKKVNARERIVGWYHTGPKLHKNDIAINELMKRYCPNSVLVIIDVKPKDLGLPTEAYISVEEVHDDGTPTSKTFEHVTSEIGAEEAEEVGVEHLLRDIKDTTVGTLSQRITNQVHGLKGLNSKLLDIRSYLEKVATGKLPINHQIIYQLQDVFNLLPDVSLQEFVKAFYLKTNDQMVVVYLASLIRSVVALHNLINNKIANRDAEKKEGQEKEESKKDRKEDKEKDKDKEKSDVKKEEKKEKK
Outline: as §1

UCHL1 = UCHL1 (UniProt P09936)
UCHL1, sequence (P09936 whole entry, looked up): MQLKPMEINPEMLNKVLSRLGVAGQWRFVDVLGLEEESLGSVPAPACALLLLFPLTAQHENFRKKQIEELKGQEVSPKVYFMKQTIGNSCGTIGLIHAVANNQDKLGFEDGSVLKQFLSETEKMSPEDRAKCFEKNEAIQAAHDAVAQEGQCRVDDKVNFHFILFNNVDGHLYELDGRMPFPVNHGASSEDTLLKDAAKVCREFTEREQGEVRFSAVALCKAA
Outline: as §1

UCHL3 = target: T4, UCHL3 (UniProt P15374)
T4 sequence (whole entry): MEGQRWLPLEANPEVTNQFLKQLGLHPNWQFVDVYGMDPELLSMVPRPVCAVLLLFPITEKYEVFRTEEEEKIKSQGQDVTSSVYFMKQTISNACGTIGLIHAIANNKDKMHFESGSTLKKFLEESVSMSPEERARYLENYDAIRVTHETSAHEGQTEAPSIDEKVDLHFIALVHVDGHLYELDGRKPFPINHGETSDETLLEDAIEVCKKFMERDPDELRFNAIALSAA
Outline: as §1

UCHL5 = target: T5, UCHL5 (UniProt Q9Y5K5)
T5 sequence (whole entry): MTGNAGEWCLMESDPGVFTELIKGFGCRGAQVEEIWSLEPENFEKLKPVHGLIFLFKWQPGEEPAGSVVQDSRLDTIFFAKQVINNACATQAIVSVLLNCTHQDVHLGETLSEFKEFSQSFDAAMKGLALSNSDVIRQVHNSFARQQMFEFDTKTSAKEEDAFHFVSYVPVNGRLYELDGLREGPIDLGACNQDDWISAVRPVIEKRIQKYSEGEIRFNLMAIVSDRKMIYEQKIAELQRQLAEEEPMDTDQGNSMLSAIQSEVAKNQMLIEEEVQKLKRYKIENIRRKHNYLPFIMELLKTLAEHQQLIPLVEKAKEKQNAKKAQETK
Outline: as §1

USP10 = USP10 (UniProt Q14694)
USP10, sequence (Q14694 whole entry): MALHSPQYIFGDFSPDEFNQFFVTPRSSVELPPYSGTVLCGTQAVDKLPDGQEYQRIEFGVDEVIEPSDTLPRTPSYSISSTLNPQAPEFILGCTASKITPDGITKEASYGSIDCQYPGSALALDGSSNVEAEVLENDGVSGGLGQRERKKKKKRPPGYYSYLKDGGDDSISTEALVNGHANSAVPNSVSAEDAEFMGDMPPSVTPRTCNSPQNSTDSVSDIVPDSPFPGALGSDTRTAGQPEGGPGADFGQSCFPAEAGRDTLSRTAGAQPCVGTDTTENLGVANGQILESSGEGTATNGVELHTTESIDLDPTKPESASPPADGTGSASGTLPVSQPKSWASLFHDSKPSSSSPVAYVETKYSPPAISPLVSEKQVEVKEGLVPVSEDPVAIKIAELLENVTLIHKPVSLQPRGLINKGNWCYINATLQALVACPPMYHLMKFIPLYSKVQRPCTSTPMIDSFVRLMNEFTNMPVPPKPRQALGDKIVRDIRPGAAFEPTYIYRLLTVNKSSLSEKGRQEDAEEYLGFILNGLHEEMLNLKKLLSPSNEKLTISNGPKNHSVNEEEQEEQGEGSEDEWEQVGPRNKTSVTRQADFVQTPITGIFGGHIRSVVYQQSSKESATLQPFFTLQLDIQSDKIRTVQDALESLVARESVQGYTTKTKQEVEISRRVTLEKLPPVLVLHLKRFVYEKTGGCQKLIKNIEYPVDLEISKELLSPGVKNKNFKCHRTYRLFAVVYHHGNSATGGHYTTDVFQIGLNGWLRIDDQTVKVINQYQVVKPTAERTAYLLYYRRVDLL
Outline: as §1

USP15 = target: T6, USP15 (UniProt Q9Y4E8)
T6 sequence (whole entry): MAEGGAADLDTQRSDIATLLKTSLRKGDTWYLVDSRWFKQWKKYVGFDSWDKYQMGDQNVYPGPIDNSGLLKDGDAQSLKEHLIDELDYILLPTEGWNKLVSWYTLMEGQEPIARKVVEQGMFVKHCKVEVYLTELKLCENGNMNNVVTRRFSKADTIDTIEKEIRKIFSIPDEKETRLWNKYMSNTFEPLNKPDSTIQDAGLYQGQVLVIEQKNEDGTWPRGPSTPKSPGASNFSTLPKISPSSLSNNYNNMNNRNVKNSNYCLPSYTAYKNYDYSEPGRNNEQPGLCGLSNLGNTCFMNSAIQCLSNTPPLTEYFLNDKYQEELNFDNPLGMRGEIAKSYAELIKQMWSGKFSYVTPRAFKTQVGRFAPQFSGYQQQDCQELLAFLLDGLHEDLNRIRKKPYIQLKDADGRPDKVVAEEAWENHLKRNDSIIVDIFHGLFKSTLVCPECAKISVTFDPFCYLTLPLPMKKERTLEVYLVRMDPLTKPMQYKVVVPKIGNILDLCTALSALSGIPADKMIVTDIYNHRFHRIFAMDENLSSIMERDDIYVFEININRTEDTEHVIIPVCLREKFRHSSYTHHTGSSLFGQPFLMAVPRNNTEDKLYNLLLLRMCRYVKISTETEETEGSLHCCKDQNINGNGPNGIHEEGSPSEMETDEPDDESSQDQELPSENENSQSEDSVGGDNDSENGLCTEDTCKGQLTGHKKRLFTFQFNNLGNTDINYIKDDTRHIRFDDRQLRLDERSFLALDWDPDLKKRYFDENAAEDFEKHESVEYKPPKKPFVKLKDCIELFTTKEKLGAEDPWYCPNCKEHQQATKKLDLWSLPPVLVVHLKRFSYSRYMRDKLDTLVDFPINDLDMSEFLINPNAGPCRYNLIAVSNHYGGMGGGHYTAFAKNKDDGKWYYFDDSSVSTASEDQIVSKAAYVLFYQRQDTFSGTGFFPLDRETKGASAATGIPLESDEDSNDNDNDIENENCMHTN
Outline: as §1

USP16 = USP16 (UniProt Q9Y5T5)
USP16, sequence (Q9Y5T5 whole entry, looked up): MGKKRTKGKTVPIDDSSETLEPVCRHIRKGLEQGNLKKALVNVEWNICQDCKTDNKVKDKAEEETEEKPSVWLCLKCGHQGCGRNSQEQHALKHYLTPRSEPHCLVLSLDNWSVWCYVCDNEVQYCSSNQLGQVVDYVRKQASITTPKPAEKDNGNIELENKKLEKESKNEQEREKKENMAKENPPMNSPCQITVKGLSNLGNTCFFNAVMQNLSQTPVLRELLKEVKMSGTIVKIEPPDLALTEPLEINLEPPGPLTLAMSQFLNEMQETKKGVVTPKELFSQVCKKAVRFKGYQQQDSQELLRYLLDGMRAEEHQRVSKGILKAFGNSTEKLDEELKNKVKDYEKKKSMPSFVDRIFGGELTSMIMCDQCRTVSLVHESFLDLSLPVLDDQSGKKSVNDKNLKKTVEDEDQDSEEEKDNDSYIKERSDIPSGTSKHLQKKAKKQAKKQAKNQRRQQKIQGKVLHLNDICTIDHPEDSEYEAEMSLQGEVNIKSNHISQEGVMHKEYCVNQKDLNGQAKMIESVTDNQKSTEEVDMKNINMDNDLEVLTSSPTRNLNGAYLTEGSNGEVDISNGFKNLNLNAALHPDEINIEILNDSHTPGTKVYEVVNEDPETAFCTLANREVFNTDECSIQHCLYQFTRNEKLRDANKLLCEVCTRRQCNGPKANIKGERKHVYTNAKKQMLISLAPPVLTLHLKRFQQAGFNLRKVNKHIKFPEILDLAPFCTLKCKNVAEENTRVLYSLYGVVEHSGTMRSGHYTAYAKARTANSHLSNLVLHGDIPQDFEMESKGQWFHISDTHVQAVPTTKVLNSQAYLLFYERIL
Outline: as §1

Measured: log2 ratio of Biotin-Ahx-Ub-VS probe labelling

Cc1nc(CNC(=O)CCl)c2ccccn12.Cl
active: UCHL1 -1.12
inactive: OTUD6B -0.000255 | OTUD7B -0.458 | PRPF8 -0.14 | PSMD7 -0.132 | UCHL3 -0.319 | UCHL5 -0.224 | USP10 -0.121 | USP15 -0.398 | USP16 -0.0983
